This passage reports composite z-score and z-score results from PubChem BioAssay.

A short description of experiment [1]: compounds binding Alexa647 anti-His antibody – biochemical, small-molecule microarray, 635 nm fluorescence, artefact control for SMM control protein annotation, primary screen (AID 1128).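 Further: score merges feature fluorescence with signal-to-noise for each printed compound spot.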 Particulars: higher = more signal.
For experiment [2], the system named is Human papillomavirus type 1a E7 protein (residues 1-88). The experiment can be described thus: HPV1a E7 small-molecule binders, primary screen, biochemical, small-molecule microarray, residues 1-88, 635 nm (AID 1129). Particulars: small-molecule microarray binding, fluorescence 635 nm; higher = more signal.
Experiment [3] addresses Focal adhesion kinase 1 (Homo sapiens) (UniProt Q05397). The experiment can be described thus: PTK2 protein binding on printed compound slides – biochemical, small-molecule microarray, 635/667 nm fluorescence, BSA, DTT, primary screen (AID 1130).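 Further: composite of spot emission at 667 nm and signal to noise over triplicate slides.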 The note with it: 635 nm fluorescence, higher = more signal.
The test system of experiment [4] is Fibrinogen (Alexa647-labelled). Description: Alexa647-fibrinogen binding to printed small molecules – biochemical, small-molecule microarray, 635/667 nm fluorescence, artefact control for SMM control-protein annotation, profiling panel (AID 1131).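 Further: z-score merges 667 nm fluorescence with per-spot signal-to-noise over triplicate slides.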 The note with it: fibrinogen-A647 binding fluorescence, higher = more signal.
The target of experiment [5] is Follistatin (Homo sapiens) (UniProt P19883). The experiment can be described thus: FST protein binding to printed compounds – biochemical, small-molecule microarray, 635/667 nm fluorescence, primary screen (AID 1132). The note with it: 635 nm fluorescence, higher = more signal.
Sequence of Follistatin (Homo sapiens) (P19883 whole entry, looked up): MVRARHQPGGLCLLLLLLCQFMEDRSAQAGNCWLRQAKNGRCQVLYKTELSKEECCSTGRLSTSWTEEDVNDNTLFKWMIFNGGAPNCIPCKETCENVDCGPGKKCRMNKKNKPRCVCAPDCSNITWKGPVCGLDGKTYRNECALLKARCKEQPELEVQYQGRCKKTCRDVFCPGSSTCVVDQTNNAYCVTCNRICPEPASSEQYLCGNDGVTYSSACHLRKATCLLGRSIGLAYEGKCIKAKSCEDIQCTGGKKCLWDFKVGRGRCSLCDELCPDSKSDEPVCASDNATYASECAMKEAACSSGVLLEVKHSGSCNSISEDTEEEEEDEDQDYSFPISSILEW
The target in experiment [6] is Fibroblast growth factor 2 (Homo sapiens) (UniProt P09038). Description: basic fibroblast growth factor binding to printed compounds – biochemical, small-molecule microarray, 635/667 nm fluorescence, primary screen (AID 1133). The note with it: FGF2, fluorescence 635/667, higher = more signal.
Sequence of Fibroblast growth factor 2 (Homo sapiens) (P09038 whole entry, looked up): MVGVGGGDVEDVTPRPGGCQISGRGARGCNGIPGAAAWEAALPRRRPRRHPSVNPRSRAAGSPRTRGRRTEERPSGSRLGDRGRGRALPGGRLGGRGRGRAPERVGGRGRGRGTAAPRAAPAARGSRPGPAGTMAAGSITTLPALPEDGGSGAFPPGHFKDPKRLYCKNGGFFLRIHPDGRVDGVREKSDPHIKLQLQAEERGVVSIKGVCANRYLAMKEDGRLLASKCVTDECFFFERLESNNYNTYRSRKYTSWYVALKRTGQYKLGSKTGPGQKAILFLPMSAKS
The nature of experiment [7]: JC-1 mitochondrial potential readout, lung cancer cells – cell-based, A549, JC-1 fluorescence, basal, 24 h, 100 nL, profiling panel (AID 1138).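 Further: A549 lung adenocarcinoma cells under basal conditions with no added stimulus; test concentration not given here.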 Particulars: higher = more signal.
The test system of experiment [8] is Lefty1. Description: Lefty1 protein binding to printed compounds – biochemical, small-molecule microarray, 635/667 nm fluorescence, primary screen (AID 1139). Particulars: fluorescence 635/667, higher = more signal.
Experiment [9] deals with wheat germ agglutinin (Triticum aestivum), Alexa647-labelled. Description: Alexa647-WGA lectin binding to printed small molecules – biochemical, small-molecule microarray, 635/667 nm fluorescence, artefact control for SMM control-protein annotation, profiling panel (AID 1140).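 Further: score merges 667 nm feature emission with signal to noise over triplicate slides.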 The note with it: WGA-A647 binding, 635 nm fluorescence, higher = more signal.
The target of experiment [10] is Luciferin 4-monooxygenase (Photinus pyralis) (UniProt P08659). The experiment can be described thus: inhibition of purified Photinus pyralis luciferase – biochemical, luminescence, purified enzyme, 2006 set, primary screen (AID 1141).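 Further: cell-free assay with purified firefly luciferase at 100 ng per well in PBS; test concentration not given here.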 Particulars: purified firefly luciferase, SteadyGlo luminescence, 30 min; higher = more signal, called active from +8 up or from −8 down.
Sequence of Luciferin 4-monooxygenase (Photinus pyralis) (P08659 whole entry, looked up): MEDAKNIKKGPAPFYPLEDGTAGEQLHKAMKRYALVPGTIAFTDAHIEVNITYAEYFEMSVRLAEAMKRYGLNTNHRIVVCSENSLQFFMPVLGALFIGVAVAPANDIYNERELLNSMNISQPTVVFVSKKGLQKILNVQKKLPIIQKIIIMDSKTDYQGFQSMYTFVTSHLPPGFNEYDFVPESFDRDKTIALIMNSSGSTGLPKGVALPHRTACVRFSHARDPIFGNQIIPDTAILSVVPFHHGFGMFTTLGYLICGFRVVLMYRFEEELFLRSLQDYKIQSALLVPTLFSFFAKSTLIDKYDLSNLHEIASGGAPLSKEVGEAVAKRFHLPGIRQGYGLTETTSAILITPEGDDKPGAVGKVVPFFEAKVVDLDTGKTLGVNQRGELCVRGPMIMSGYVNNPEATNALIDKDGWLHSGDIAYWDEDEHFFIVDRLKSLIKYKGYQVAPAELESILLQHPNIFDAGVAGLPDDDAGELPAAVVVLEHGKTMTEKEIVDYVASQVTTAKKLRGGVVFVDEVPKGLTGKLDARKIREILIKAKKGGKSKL

The source made the active and inactive calls.

Sequence of Focal adhesion kinase 1 (Homo sapiens) (Q05397 whole entry, looked up): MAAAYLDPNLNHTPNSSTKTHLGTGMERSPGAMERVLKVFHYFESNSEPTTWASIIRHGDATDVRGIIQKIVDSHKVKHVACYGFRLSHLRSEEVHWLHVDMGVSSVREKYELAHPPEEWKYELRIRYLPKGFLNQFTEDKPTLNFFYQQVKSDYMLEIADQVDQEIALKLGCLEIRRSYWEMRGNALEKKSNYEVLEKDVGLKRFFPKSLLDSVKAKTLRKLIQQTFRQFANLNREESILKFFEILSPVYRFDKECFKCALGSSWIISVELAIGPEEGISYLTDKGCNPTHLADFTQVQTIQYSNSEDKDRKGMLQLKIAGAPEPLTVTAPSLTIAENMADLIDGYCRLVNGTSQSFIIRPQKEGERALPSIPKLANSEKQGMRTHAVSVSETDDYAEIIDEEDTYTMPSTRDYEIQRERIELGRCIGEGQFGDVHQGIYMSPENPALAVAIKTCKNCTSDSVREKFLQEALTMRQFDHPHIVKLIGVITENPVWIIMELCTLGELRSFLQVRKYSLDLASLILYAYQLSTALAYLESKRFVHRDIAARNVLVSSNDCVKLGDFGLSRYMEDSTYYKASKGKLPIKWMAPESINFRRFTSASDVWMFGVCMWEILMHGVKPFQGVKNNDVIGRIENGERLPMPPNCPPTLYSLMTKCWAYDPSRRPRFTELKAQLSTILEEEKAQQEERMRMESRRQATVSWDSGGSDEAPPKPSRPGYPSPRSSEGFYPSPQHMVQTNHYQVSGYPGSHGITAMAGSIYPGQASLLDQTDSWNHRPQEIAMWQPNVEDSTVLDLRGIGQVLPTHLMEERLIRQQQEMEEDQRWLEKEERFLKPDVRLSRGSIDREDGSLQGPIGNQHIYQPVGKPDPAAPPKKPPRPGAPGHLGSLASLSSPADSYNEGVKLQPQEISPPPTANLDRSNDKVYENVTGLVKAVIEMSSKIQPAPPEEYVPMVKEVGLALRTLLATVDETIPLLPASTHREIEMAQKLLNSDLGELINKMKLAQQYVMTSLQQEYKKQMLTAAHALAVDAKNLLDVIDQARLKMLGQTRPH

With `CCOC(=O)CCN1C(=O)[C@H]2[C@H]3[C@H](O)[C@H](O)CC(=NO[C@@H]4O[C@H](CO)[C@@H](O)[C@H](O)[C@H]4O)[C@H]3CC[C@H]2C1=O`, the composite z-score came out at 0.919 in experiment [1]; 0.544 in experiment [2]; 0.068 in [3]; 0.551 in experiment [4]; 0.0489 in experiment [5]; 0.599 in experiment [6]. The composite z-score in experiment [8] is 0.49; in experiment [9], -0.104. In addition, the z-score in experiment [7] was -0.658; in experiment [10] it was 0.493 (inactive).

For `COC(=O)[C@H](C)NC(=O)CCC1CC(OC(=O)NCc2ccc3c(c2)OCO3)CC2(CCCC(COC(=O)NCc3ccccc3)O2)O1` (stereo not given in full), the composite z-score in experiment [1] is 0.554; in [2] it was 0.938; in experiment [3] it was -0.0996; in experiment [4], 0.332; in experiment [5] it was 0.653; in experiment [6], 0.718. The results for the composite z-score in [8] and in [9] were 0.827 and 0.0082, respectively. Further, the z-score in experiment [7] is 1.05; in experiment [10], 0.464 (inactive).

Consider `CC(=O)OC[C@H]1O[C@H](CCON=C(C)C)C=C[C@@H]1OC(C)=O`, for which the composite z-score is 1.56 in [1]; -0.33 in experiment [2]; 0.115 in experiment [3]; 0.0586 in experiment [4]; 0.521 in experiment [5]; 0.247 in experiment [6]. Moreover, the composite z-score in experiment [8] is 0.377; in [9], -0.178. Also, the z-score in experiment [7] is 0.0315; in experiment [10], 0.654 (inactive).

Consider `CC(CCC(=O)OC[C@H]1O[C@H](C#Cc2ccccc2)C=C[C@@H]1Oc1ccc(C)cc1)=NO[C@@H](C)c1cc(-c2c(C)cc(C)cc2C)no1`, for which the composite z-score is 0.888 in experiment [1]; -1.49 in experiment [2]; -0.0556 in experiment [3]; 0.709 in experiment [4]; -0.921 in [5]; -0.977 in experiment [6]. The composite z-score is -0.589 in [8] and 0.848 in experiment [9]. The z-score in [7] is -0.00541; in experiment [10], 0.0957 (inactive).

Take `CCN1C(=O)[C@H]2[C@H]3[C@H](O)[C@H](O)CC(=NO[C@H](C)c4cn([C@H](CO)Cc5ccccc5)nn4)[C@@H]3CC[C@H]2C1=O`: the composite z-score in experiment [1] came out at 3.76; in experiment [2], 1.07; in experiment [3], 0.454; in experiment [4], 0.932; in [5] it was 0.758; in [6], 0.474. Besides, the composite z-score in [8] turned out to be 0.734; in experiment [9], 1.15. For the same compound, the z-score in experiment [7] was -0.00321; in experiment [10] it was 0.275 (inactive).

Regarding `O=C1[C@H]2[C@H]3[C@H](O)[C@H](O)CC(=NO[C@@H]4O[C@H](CO)[C@@H](O)[C@H](O)[C@H]4O)[C@@H]3CC[C@H]2C(=O)N1C1CCCCC1`, the composite z-score in [1] was -0.293; in experiment [2] it was 0.486; in [3] it was -0.0408; in experiment [4], 0.384; in [5], 0.284; in [6], 0.415. The composite z-score in [8] worked out at 0.578; in experiment [9] it was 0.0714. The values for the z-score in experiment [7] and in [10] were 0.76 and -0.33 (inactive), respectively.

On to `CC(C)(C)N1C(=O)[C@H]2[C@@H]3C(=CC[C@H]2C1=O)C(=O)[C@H]1O[C@H]1[C@H]3O`, for which the composite z-score is 0.23 in experiment [1]; -0.137 in experiment [2]; -0.339 in [3]; -1.06 in experiment [4]; 0.1 in [5]; -0.17 in experiment [6]. The composite z-score was -0.0815 in experiment [8] and 0.844 in [9]. Moreover, the z-score was -0.732 in [7] and -2.65 (inactive) in [10].

Take `CC(=O)OC[C@H]1O[C@@H](ON=C2[C@H]3CCn4c(=O)n(-c5ccccc5)c(=O)n4[C@H]3[C@H](O)[C@@H]3O[C@H]23)[C@H](OC(C)=O)[C@@H](OC(C)=O)[C@@H]1OC(C)=O`: the composite z-score in experiment [1] was 1.66; in experiment [2], 0.894; in [3], -0.144; in experiment [4] it was 0.8; in [5] it was 0.419; in experiment [6] it was 0.431. The composite z-score in experiment [8] was determined as 0.413; in experiment [9] it was 0.169. Also, the z-score is 0.188 in experiment [7] and 0.939 (inactive) in [10].

Take `CCOC(=O)CCN1C(=O)[C@H]2[C@H]3[C@H](O)[C@H](O)CC(=NNC(=O)OCc4ccccc4)[C@H]3CC[C@H]2C1=O`: the composite z-score in experiment [1] is -0.954; in experiment [2] it was -0.746; in experiment [3], -0.355; in experiment [4] it was -0.714; in [5], 0.44; in [6] it was 0.386. The composite z-score was 0.742 in experiment [8] and -0.547 in experiment [9]. Besides, the z-score is -0.674 in experiment [7] and 0.292 (inactive) in [10].

Consider `CCOC(=O)[C@H](Cc1ccccc1)NC(=O)CCC1CC(OC(=O)NCCc2ccc(F)cc2)CC2(CCCC(COC(=O)NCCOc3ccccc3)O2)O1` (stereo not given in full), for which the composite z-score worked out at 0.569 in experiment [1]; 1.18 in experiment [2]; 0.237 in experiment [3]; 0.855 in experiment [4]; 0.557 in [5]; 1.24 in experiment [6]. The composite z-score was determined as 1.29 in [8] and 0.362 in experiment [9]. In addition, the results for the z-score in [7] and in experiment [10] were 0.678 and 0.46 (inactive), respectively.

As for `CC(C)=NO[C@@H](C)c1cn([C@H](CO)Cc2ccccc2)nn1`, the composite z-score was 0.554 in [1]; 0.598 in experiment [2]; -0.17 in experiment [3]; 0.17 in experiment [4]; 0.238 in experiment [5]; 0.239 in experiment [6]. The composite z-score is 0.542 in experiment [8] and 0.237 in experiment [9]. For the same compound, the z-score is -0.0312 in experiment [7] and -2 (inactive) in [10].

On to `C[C@@H]1CC[C@@H](C(=O)O)N[C@H]1c1cccc(N2CCOCC2)c1`, for which the composite z-score was found to be 0.06 in [1]; 0.827 in experiment [2]; 0.455 in experiment [3]; 0.301 in [4]; 0.769 in [5]; 0.652 in [6]. The composite z-score worked out at 0.554 in experiment [8] and 0.227 in experiment [9]. Further, the z-score in [7] is 2.11; in experiment [10] it was -1.34 (inactive).

As to `CCN(CC)CC(O)CN1CCCCc2nc(C)c(C)cc21` (stereo not given), the composite z-score in experiment [1] is 1; in experiment [2], 0.546; in experiment [3] it was -0.0492; in experiment [4], 0.0982; in [5], 0.355; in experiment [6], 0.639. For the same compound, the composite z-score was 0.516 in experiment [8] and 0.944 in experiment [9]. The z-score in experiment [7] is 1.09; in experiment [10] it was -1.12 (inactive).

Consider `O=C1C[C@@H](O)[C@@H](O)[C@@H]2[C@@H]3C(=O)N(C4CCCCC4)C(=O)[C@@H]3CC[C@@H]12`, for which the composite z-score is 0.69 in [1]; 0.54 in experiment [2]; -0.0599 in experiment [3]; 0.705 in experiment [4]; 0.373 in experiment [5]; 0.134 in experiment [6]. Moreover, the figures for the composite z-score in experiment [8] and in [9] were 0.66 and 0.282, respectively. For the same compound, the z-score in experiment [7] is 0.457; in experiment [10], 0.137 (inactive).

As to `CCOC(=O)[C@H](Cc1ccccc1)NC(=O)CCC1CC(OC(=O)NCc2ccc3c(c2)OCO3)CC2(CCCC(COC(=O)NCCOc3ccccc3)O2)O1` (stereo not given in full), the composite z-score in [1] is 0.777; in [2], 1.16; in experiment [3], -0.0176; in [4], 0.96; in experiment [5] it was 0.875; in experiment [6] it was 0.776. Also, the composite z-score was 1.2 in experiment [8] and 0.304 in [9]. Moreover, the z-score is 1.37 in experiment [7] and 0.289 (inactive) in experiment [10].
